# PubChem BioAssay AID493045 (Broad Institute, 2011)
# Potency and affinity values are given separately. Active and inactive are the calls of the source.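 The calls were made as follows: active = viability loss with fitted half-maximal dose at or below ten times the top valid dose; inconclusive = flat loss of 30 to 70 percent, or a poor fit; inactive = flat within 30 percent, weak potency, or rising signal.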
# Experiment: viability loss in BJeLR (HRASV12) cells, primary screen, Ras selective lethality project, cell-based, Alamar Blue, dry powder (AID 493045)
# Conditions: BJeLR (HRASV12) fibroblasts viability, 48 h; series mostly up to 45 µM
row,SMILES,outcome
1,COc1ccc(N(C(=O)CO)C(C(=O)NCCc2ccccc2)c2cccs2)cc1Cl (stereo unspecified),inactive
2,COc1ccc(N(C(=O)CSc2ncccn2)C(C(=O)NCCc2ccccc2)c2cccs2)cc1Cl (stereo unspecified),inactive
3,COCC(=O)N(c1ccc(OC)c(Cl)c1)C(C(=O)NCCc1ccccc1)c1cccs1 (stereo unspecified),inactive
4,COc1ccc(N(C(=O)[C@@H](C)Cl)C(C(=O)NCCc2ccccc2)c2cccs2)cc1Cl (stereo partly specified),inactive
5,CCC(=O)N(c1ccc(OC)c(Cl)c1)C(C(=O)NCCc1ccccc1)c1cccs1 (stereo unspecified),inactive
6,O=C(c1[nH]ncc1[N+](=O)[O-])N1CCN(C(c2ccccc2)c2ccccc2)CC1,inactive
